Results reported in PubChem BioAssay AID1159580 (chemical genetic matrix, 2015).
In all, about 5,500 compounds went through this assay and about 2,000 (36%) were called active. Not shown: some 18% with an inconclusive outcome. Rule as the data show it: active = normalized growth mostly below about 0.91 (no sharp cut-off); inconclusive = no clear call, values can overlap the other calls; inactive = mostly above about 0.92. Some of the results follow.

Test: chemical genetic growth profiling, strain panel (AID 1159580);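 also: tested at 20 µM; growth read once vehicle control cultures reached saturation at 30 °C; 1 = growth at the plate median or of vehicle wells; lower values mean less growth of the strain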
Conditions: growth OD

Measured: normalized growth

NC(=O)c1ncn([C@@H]2O[C@H](CO)[C@@H](O)[C@H]2O)n1
inactive: S. cerevisiae deletion strains, locus YJR075W, strain HOC1, stronger effect = lower value 0.989 | S. cerevisiae deletion strains, locus YKL009W, strain mrt4, stronger effect = lower value 0.992 | S. cerevisiae deletion strains, locus YKL068W, stronger effect = lower value 0.981 | S. cerevisiae deletion strains, locus YKL085W, strain MDH1 (second series), stronger effect = lower value 1 | S. cerevisiae deletion strains, locus YKL085W, strain MDH1, stronger effect = lower value 1 | S. cerevisiae deletion strains, locus YKL160W, strain elf1, stronger effect = lower value 0.984 | S. cerevisiae deletion strains, locus YKL190W, strain CNB1, stronger effect = lower value 0.988 | S. cerevisiae deletion strains, locus YKR001C, strain vps1, stronger effect = lower value 0.984 | S. cerevisiae deletion strains, locus YKR026C, strain gcn3, stronger effect = lower value 0.984 | S. cerevisiae deletion strains, locus YKR091W, strain srl3, stronger effect = lower value 0.982 | S. cerevisiae deletion strains, locus YLL001W, strain dnm1, stronger effect = lower value 0.984 | S. cerevisiae deletion strains, locus YLL026W, stronger effect = lower value 0.984 | S. cerevisiae deletion strains, locus YLL041C, strain sdh2, stronger effect = lower value 0.983 | S. cerevisiae deletion strains, locus YLR027C, strain aat2, stronger effect = lower value 0.983 | S. cerevisiae deletion strains, locus YLR039C, strain RIC1, stronger effect = lower value 1.01 | S. cerevisiae deletion strains, locus YLR058C, strain SHM2, stronger effect = lower value 0.999 | S. cerevisiae deletion strains, locus YLR102C, strain apc9, stronger effect = lower value 0.998 | S. cerevisiae deletion strains, locus YLR113W, strain HOG1, stronger effect = lower value 0.977 | S. cerevisiae deletion strains, locus YLR221C, strain rsa3, stronger effect = lower value 0.982 | S. cerevisiae deletion strains, locus YLR258W, strain gsy2, stronger effect = lower value 0.98 | S. cerevisiae deletion strains, locus YLR262C, strain YPT6 (second series), stronger effect = lower value 0.987 | S. cerevisiae deletion strains, locus YLR262C, strain YPT6, stronger effect = lower value 0.977 | S. cerevisiae deletion strains, locus YLR268W, strain sec22, stronger effect = lower value 0.987 | S. cerevisiae deletion strains, locus YLR320W, strain mms22, stronger effect = lower value 0.993 | S. cerevisiae deletion strains, locus YLR330W, strain CHS5, stronger effect = lower value 0.989 | S. cerevisiae deletion strains, locus YLR342W, strain FKS1 (second series), stronger effect = lower value 0.991 | S. cerevisiae deletion strains, locus YLR342W, strain FKS1, stronger effect = lower value 0.985 | S. cerevisiae deletion strains, locus YLR357W, strain rsc2, stronger effect = lower value 0.995 | S. cerevisiae deletion strains, locus YLR370C, strain arc18, stronger effect = lower value 0.984 | S. cerevisiae deletion strains, locus YLR371W, strain rom2, stronger effect = lower value 0.985 | S. cerevisiae deletion strains, locus YLR384C, strain iki3, stronger effect = lower value 0.979 | S. cerevisiae deletion strains, locus YLR418C, strain cdc73, stronger effect = lower value 1.03 | S. cerevisiae deletion strains, locus YML016C, strain PPZ1, stronger effect = lower value 1 | S. cerevisiae deletion strains, locus YML032C, strain rad52, stronger effect = lower value 0.988 | S. cerevisiae deletion strains, locus YML120C, strain ndi1, stronger effect = lower value 0.99 | S. cerevisiae deletion strains, locus YML124C, strain tub3, stronger effect = lower value 0.985 | S. cerevisiae deletion strains, locus YMR058W, strain fet3, stronger effect = lower value 0.998 | S. cerevisiae deletion strains, locus YMR078C, strain ctf18, stronger effect = lower value 0.979 | S. cerevisiae deletion strains, locus YMR125W, strain sto1, stronger effect = lower value 0.991 | S. cerevisiae deletion strains, locus YMR129W, stronger effect = lower value 0.997 | S. cerevisiae deletion strains, locus YMR205C, strain PFK2, stronger effect = lower value 0.996 | S. cerevisiae deletion strains, locus YMR223W, strain ubp8, stronger effect = lower value 0.989 | S. cerevisiae deletion strains, locus YMR231W, strain pep5, stronger effect = lower value 0.974 | S. cerevisiae deletion strains, locus YMR263W, strain SAP30, stronger effect = lower value 0.986 | S. cerevisiae deletion strains, locus YMR307W, strain GAS1, stronger effect = lower value 1 | S. cerevisiae deletion strains, locus YNL067W, strain RPL9B, stronger effect = lower value 1 | S. cerevisiae deletion strains, locus YNL071W, strain lat1, stronger effect = lower value 0.988 | S. cerevisiae deletion strains, locus YNL128W, strain TEP1, stronger effect = lower value 1 | S. cerevisiae deletion strains, locus YNL153C, strain GIM3, stronger effect = lower value 1 | S. cerevisiae deletion strains, locus YNL183C, strain NPR1, stronger effect = lower value 0.933 | S. cerevisiae deletion strains, locus YNL209W, strain ssb2, stronger effect = lower value 1 | S. cerevisiae deletion strains, locus YNL233W, strain BNI4, stronger effect = lower value 1.01 | S. cerevisiae deletion strains, locus YNL248C, strain rpa49, stronger effect = lower value 0.986 | S. cerevisiae deletion strains, locus YNL250W, strain rad50, stronger effect = lower value 0.989 | S. cerevisiae deletion strains, locus YNL271C, strain bni1, stronger effect = lower value 0.994 | S. cerevisiae deletion strains, locus YNL298W, strain CLA4, stronger effect = lower value 0.97 | S. cerevisiae deletion strains, locus YNL307C, strain MCK1, stronger effect = lower value 1 | S. cerevisiae deletion strains, locus YNL322C, strain KRE1 (second series), stronger effect = lower value 0.979 | S. cerevisiae deletion strains, locus YNL322C, strain KRE1, stronger effect = lower value 1 | S. cerevisiae deletion strains, locus YNR049C, strain mso1, stronger effect = lower value 0.986 | S. cerevisiae deletion strains, locus YNR052C, strain pop2, stronger effect = lower value 0.977 | S. cerevisiae deletion strains, locus YOL006C, strain TOP1, stronger effect = lower value 1.05 | S. cerevisiae deletion strains, locus YOL012C, strain htz1 1.07 | S. cerevisiae deletion strains, locus YOL147C, strain pex11, stronger effect = lower value 0.981 | S. cerevisiae deletion strains, locus YOR001W, strain rrp6, stronger effect = lower value 0.982 | S. cerevisiae deletion strains, locus YOR061W, strain CKA2, stronger effect = lower value 0.998 | S. cerevisiae deletion strains, locus YOR069W, strain VPS5, stronger effect = lower value 1 | S. cerevisiae deletion strains, locus YOR070C, strain gyp1, stronger effect = lower value 0.98 | S. cerevisiae deletion strains, locus YOR080W, strain dia2, stronger effect = lower value 0.979 | S. cerevisiae deletion strains, locus YOR083W, strain WHI5, stronger effect = lower value 0.986 | S. cerevisiae deletion strains, locus YOR106W, strain vam3, stronger effect = lower value 0.989 | S. cerevisiae deletion strains, locus YOR136W, strain idh2, stronger effect = lower value 0.984 | S. cerevisiae deletion strains, locus YOR144C, strain elg1, stronger effect = lower value 0.985 | S. cerevisiae deletion strains, locus YOR184W, strain ser1, stronger effect = lower value 0.992 | S. cerevisiae deletion strains, locus YOR231W, strain MKK1, stronger effect = lower value 0.975 | S. cerevisiae deletion strains, locus YOR265W, strain rbl2, stronger effect = lower value 0.972 | S. cerevisiae deletion strains, locus YOR270C, strain vph1, stronger effect = lower value 1.02 | S. cerevisiae deletion strains, locus YOR290C, strain snf2, stronger effect = lower value 0.976 | S. cerevisiae deletion strains, locus YOR316C, strain cot1, stronger effect = lower value 0.99 | S. cerevisiae deletion strains, locus YPL051W, strain arl3, stronger effect = lower value 0.98 | S. cerevisiae deletion strains, locus YPL055C, strain LGE1, stronger effect = lower value 0.951 | S. cerevisiae deletion strains, locus YPL078C, strain atp4, stronger effect = lower value 0.992 | S. cerevisiae deletion strains, locus YPL106C, strain sse1, stronger effect = lower value 0.939 | S. cerevisiae deletion strains, locus YPL240C, strain hsp82, stronger effect = lower value 0.992 | S. cerevisiae deletion strains, locus YPL241C, strain CIN2, stronger effect = lower value 0.985 | S. cerevisiae deletion strains, locus YPL256C, strain CLN2, stronger effect = lower value 0.981 | S. cerevisiae deletion strains, locus YPR119W, strain clb2, stronger effect = lower value 0.985 | S. cerevisiae deletion strains, locus YPR141C, strain kar3, stronger effect = lower value 0.989 | S. cerevisiae deletion strains, locus YPR163C, strain tif3, stronger effect = lower value 0.978 | S. cerevisiae deletion strains, locus YPR167C, strain met16, stronger effect = lower value 0.995 | S. cerevisiae deletion strains, strain wtn01, stronger effect = lower value 0.983 | S. cerevisiae strains, strain wild type, stronger effect = lower value 0.996
